T1: UNK ZnF1-3 (human, UniProt Q9C0B0 31-174)
T1 sequence: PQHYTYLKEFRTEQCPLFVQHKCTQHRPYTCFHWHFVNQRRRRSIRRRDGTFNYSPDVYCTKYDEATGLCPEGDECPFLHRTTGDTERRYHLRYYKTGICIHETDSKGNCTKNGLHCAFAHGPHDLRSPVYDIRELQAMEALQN

B1: chr2:176857141:176857142:-_ENSG00000144320_ENST00000272748|hu_mus|motif|central (ssRNA)
RNA: GGGAGUUCUACAGUCCGACGAUCUUUUUGCAAUCUCUGAUUUUUUUCUCUAAAUUCUUCCAAUGCUUGAAUUUCCUUAUCGGUAUUUUCUAGAACUUCUACUGUUGAAGGUUUUGCCCUCCAUCGAGAAAAUAAUCCACCCAUCAACAGAGGAUUGAGCAUCA
B2: 47141246_47141366_1218_CDS_ENSMUSG00000038291_ENSMUST00000170416|mouse|control|control (ssRNA)
RNA: GGGAGUUCUACAGUCCGACGAUCUUCUUCCUCACGCAUGAGCUUCUCAUACAGGUCGCUGACGAGGAAGGAGGGGUAAUACCGCUCCCUCAGCACCUCGGACACAUCGGCUUGGAUUUUGCUGAACACCUCGAUGCCUCUGUUCAACAGAGGAUUGAGCAUCA
B3: chr17:26875717:26875718:-_ENSG00000109103_ENST00000335765|hu_mus|FALSE|FALSE (ssRNA)
RNA: GGGAGUUCUACAGUCCGACGAUCACGGAUCUUGAACCUGACGAAGUCAAUCUUGUAGAUAUUUUCCUCAGGGGAGCACAGGUAGUCACCCGUGAUCCGCUGCAGCCCCAGCACAUCCUCCGGCCCGAUGGGCUGCUUGCCCUGCAACAGAGGAUUGAGCAUCA
B4: 230825810_230827160_2020_CDS_ENSG00000135775_ENST00000366669|human|control|control (ssRNA)
RNA: GGGAGUUCUACAGUCCGACGAUCGUUUAAUACAUCUGACACGGUUUCAUAGUACUUAUGAGUGCUUUCACUGAGAGUGCCUUCUAGCCACUGCUGAAUUAUUGCUUGUUUGAGCUUAUCCUUGUGUCCGCUCUGAAGCUGGAACAACAGAGGAUUGAGCAUCA
B5: chr2:242098653:242098654:+_ENSG00000115685_ENST00000406106|hu_mus|FALSE|FALSE (ssRNA)
RNA: GGGAGUUCUACAGUCCGACGAUCAUCAUAGAGAUCCAGUUCUCGAAGACUCUGCAGUUCUUCCAGGUUUUCAAUGCAUUUAAUUAGGUUUUGACGAAGGCAGAGUGACUUCACUUUCUUUAGCACCUCCAAGCCUUCAAUCUUCAACAGAGGAUUGAGCAUCA
B6: chr15:85259290:85259291:-_ENSG00000140612_ENST00000559729|hu_mus|FALSE|FALSE (ssRNA)
RNA: GGGAGUUCUACAGUCCGACGAUCAUUUAGGACUUGGUAGUACAGCUGCCUCUUGUUCAUCCGCCGCACAUCGUCUAGAAAGUCUAGAGACAGCAUGGUGAGAUGGAGAGCGCGACAACUAGCAGCCAAGAGGGCGCGAUAGAACAACAGAGGAUUGAGCAUCA
B7: chr2:125083379:125083380:+_ENSMUSG00000027203_ENSMUST00000082122|mus_mus|motif|central (ssRNA)
RNA: GGGAGUUCUACAGUCCGACGAUCUUAAAAAAAAUUACAAAUGAUACAGCAAUUAUGAUCAAAAACAGUUUUUGGAAGGCGGUAAUUUAAAUAAUACAACAACAACAAAAAAUCUAACUGUACCCUGGGUUUUACCAAGUCUGCCAACAGAGGAUUGAGCAUCA
B8: chr8:13019523:13019524:+_ENSMUSG00000031442_ENSMUST00000123811|mus_mus|FALSE|FALSE (ssRNA)
RNA: GGGAGUUCUACAGUCCGACGAUCUUAAAGUUUUGAGGCCAGAGUACCACAAAAAAUGGCCAUGGGGUUAAUCCCUGUUUAAAAAAAAUCAAAAACUUAUAAAAGACGAGAGUCCCUUGACCCCCCCUUAGGCUGUUGGUAGCACAACAGAGGAUUGAGCAUCA
B9: chr2:44571030:44571031:-_ENSG00000138078_ENST00000409411|hu_hu|FALSE|FALSE (ssRNA)
RNA: GGGAGUUCUACAGUCCGACGAUCUCUUAUCUUGGCAGCCACAUAUUUUUCAUCUGGAGCAACUCUGAUACAAUCAAUGAAGGGCUGGUCUAACUUAAGUUCCUCCAAAUUGAAUAAAACUUCAUAAUUAUCAUUGUCUGCUUCCAACAGAGGAUUGAGCAUCA
B10: chr8:90938390:90938391:+_ENSG00000164823_ENST00000451899|hu_hu|motif|central (ssRNA)
RNA: GGGAGUUCUACAGUCCGACGAUCAAGAAUAUGAAGUACCUGUCAAGGUUUCAACGAUAAAAAUAUUUUUUAAAAGACCCGGUUUGGUAAUAAAUUAGAUUUAUACAAUUGAUAAUUUCAAAAUAAAUAAAAUCUGAGUUGUAACAACAGAGGAUUGAGCAUCA
B11: 2747543_2750058_4223_CDS_ENSG00000101596_ENST00000320876|human|control|control (ssRNA)
RNA: GGGAGUUCUACAGUCCGACGAUCUUGGUUUGAAGGCAUGAGCUUUAAAUUGCUAGCUUUUGUAAGACUUAUUUUAACAUGUUGUACCGGUGCUGGAUUAUCCCACUGAUCACAAAGUUGAACAAUAAUAGGGUUCUGUAAAUCCAACAGAGGAUUGAGCAUCA
B12: chrX:101157612:101157613:-_ENSMUSG00000056537_ENSMUST00000070705|mus_mus|motif|central (ssRNA)
RNA: GGGAGUUCUACAGUCCGACGAUCAAAUUAUCAGUAACAGGUUAGCAAUUCAUCUGGUACCGAAAUCAAAUGUUUAAGUCCGGAAAUGUUGUUUUUAAAAUAUUCUUUCCAUCCUGAAAGAGAAACUAGAGAAAAGGCAUGAUACAACAGAGGAUUGAGCAUCA
B13: chr8:90938390:90938391:+_ENSG00000164823_ENST00000451899|hu_hu|FALSE|FALSE (ssRNA)
RNA: B10 RNA with G80U, G81A
B14: 5810229_5811228_1359_CDS_ENSG00000099219_ENST00000339450|human|control|control (ssRNA)
RNA: GGGAGUUCUACAGUCCGACGAUCAGUCUUAUGUUUGGGCUGCAAAAAUUUUUUGCCCAGGUACAAAACAACACCCAUUACCACCAUGUAGUUUAUGAUUGAGCCAAUACGAGAGGGGUAGGCAAUGACAAACAGGCCCAGCACCAACAGAGGAUUGAGCAUCA
B15: chr13:107772667:107772668:-_ENSMUSG00000021693_ENSMUST00000022204|mus_hu|motif|central (ssRNA)
RNA: GGGAGUUCUACAGUCCGACGAUCCAUUUCAUUAGGAGCUGAGUCAUCAAAGGCAUAAUCAAAACGAAAUGUUUGGUUUUCGGGGUACCUUGUUAAAUCUACUUUUUGUUUUGGUUCAUGUACCAUCACAACAUCUUUACUAGGCAACAGAGGAUUGAGCAUCA
B16: chr2:125083379:125083380:+_ENSMUSG00000027203_ENSMUST00000082122|mus_mus|FALSE|FALSE (ssRNA)
RNA: B7 RNA with G80U, G81A

Numbering of substitutions follows the chain as printed. The full ranking holds about 24,000 sequences; the median of “enrichment r” is about 0.99, and the highest 2% start at about 3.7. For the sample, the highest values were picked, then their nearest neighbours and some sequences at random.

The experiment deals with T1, UNK ZnF1-3. In words: nsRBNS (natural sequence RNA bind-n-seq); RBNS binding buffer (assumed for nsRBNS): 25 mM Tris pH 7.5, 150 mM KCl, 3 mM MgCl2, 0.01% Triton X-100, 500 ug/ml BSA, 20 U/ml SUPERase-In, 4 C; UNK is unkempt and MSI1 is Musashi-1; names of the RNAs are library labels; protein concentration not given here; high values mean tight binding.
B1 had a binding signal of 0.366 enrichment R.
As for B2, the figure is 0.729 enrichment R.
B3 displayed a binding signal of 0.51 enrichment R.
B4: the binding signal amounted to 0.468 enrichment R.
As for B5, the figure is 0.6 enrichment R; as for B6, 0.618 enrichment R; as for B7, 4.51 enrichment R.
B8: the binding signal amounted to 4.16 enrichment R.
For B9 the value was 1 enrichment R; for B10, 6.04 enrichment R; for B11, 1.18 enrichment R.
As for B12, the figure is 1.32 enrichment R; as for B13, 2.3 enrichment R; as for B14, 1.77 enrichment R.
For B15 the value was 1.02 enrichment R.
In turn, B16 came in with a binding signal of 4.2 enrichment R.
